Compound activity: PubChem, several laboratories
Rows were chosen to be rich in hits. Some 27% of all compounds tested hit in one or more screens of this group.
CYP2C9 inhib: blockers of cytochrome P450 2C9 activity – biochemical, luminescence, ADME assay, primary screen; P11712; CYP2C9 Supersomes, luciferin-H conversion; inhibition, % at 5 µM; actives 20% (n = 96,000); AID 777, 2007;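 active = blocking of liver enzyme CYP2C9 beyond about 50% at 5 µM, limit read from the data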
sEH act: soluble epoxide hydrolase activators, primary screen, biochemical, human sEH | purified human sEH enzymatic activity, activator screen | activation, % at 2 µM | actives 0.04% (n = 91,000) | AID 717, 2007; in the data active = activation above about 37%
CYP2C19 act: human CYP2C19 activators, primary screen, biochemical, luminescence. Cytochrome P450 2C19 (Homo sapiens), P33261. recombinant CYP2C19, luciferin-H EGE luminescence; active compounds read high; 0 = fully inhibited enzyme, 1 = untreated enzyme. activation factor at 5 µM. 96,000 tested, under 10 active. AID 1025, 2008;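 active = activation factor of at least 2 at 5 µM in the primary screen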;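 note: 0 = wells with 2.5 mM tranylcypromine and 1 = vehicle-only wells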
Target sequence (P33261 whole entry, looked up): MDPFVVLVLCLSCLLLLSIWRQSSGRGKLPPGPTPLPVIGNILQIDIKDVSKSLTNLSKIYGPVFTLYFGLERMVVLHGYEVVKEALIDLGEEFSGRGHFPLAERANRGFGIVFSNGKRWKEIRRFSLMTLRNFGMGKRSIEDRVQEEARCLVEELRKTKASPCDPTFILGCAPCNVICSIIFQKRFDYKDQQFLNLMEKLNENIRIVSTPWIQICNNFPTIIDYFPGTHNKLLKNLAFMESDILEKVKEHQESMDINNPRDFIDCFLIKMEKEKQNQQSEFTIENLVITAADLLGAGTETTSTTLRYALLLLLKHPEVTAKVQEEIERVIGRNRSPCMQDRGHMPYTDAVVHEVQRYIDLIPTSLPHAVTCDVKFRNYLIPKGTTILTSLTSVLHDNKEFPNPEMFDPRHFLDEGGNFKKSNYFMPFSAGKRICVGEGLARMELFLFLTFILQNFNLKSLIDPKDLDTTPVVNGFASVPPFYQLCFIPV
CYP2C9 act: human CYP2C9 activators, primary screen, biochemical, luminescence. Cytochrome P450 2C9 (Homo sapiens), P11712. actives 1.4% (n = 96,000). AID 1024, 2008. recombinant CYP2C9, luciferin-H conversion; active compounds read high; factor 1 = untreated enzyme, 0 = blocked. activation factor at 5 µM;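 active = activation factor of 2 or more for CYP2C9 at a 5 µM dose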;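 note: 0 = sulfaphenazole-blocked wells and 1 = vehicle-only wells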
sEH inhibitor: soluble epoxide hydrolase inhibitors, primary screen, biochemical, human sEH; Bifunctional epoxide hydrolase 2 (Homo sapiens), P34913; recombinant human sEH enzymatic activity assay; inhibition, % at 2 µM; actives 0.34% (n = 91,000); AID 707, 2007; in the data active = inhibition above about 80%
CYP2C19 inh: blockers of cytochrome P450 2C19 activity – biochemical, luminescence, ADME assay, primary screen. P33261. CYP2C19 Supersomes, luciferin-H EGE luminescence, 30 min. inhibition, % at 5 µM. actives 21% (n = 96,000);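 active = CYP2C19 inhibition above a set limit at 5 µM in the primary screen, cut at about 50% in these data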;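 note: plate controls were negative control wells for no effect and 2.5 mM tranylcypromine positive control for full effect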
Active calls of the source: *; . = no result shown.

SMILES | CYP2C9 inhib | sEH act | CYP2C19 act | CYP2C9 act | sEH inhibitor | CYP2C19 inh
O=C(NNC(=O)C(c1ccccc1)c1ccccc1)c1cccs1 | 91* | -1 | 0.4 | 0.1 | 4 | 56*
Cc1nnc(NC(=O)COc2ccccc2)s1 | 22 | -7 | 0.9 | 0.8 | 4 | 13
CCN(CC)S(=O)(=O)c1ccc(OC)c(NC(=O)c2cccc([N+](=O)[O-])c2C)c1 | . | -6 | . | . | 5 | .
Cc1ccc2cc(CCNC(=O)c3ccc(Br)o3)c(=O)[nH]c2c1 | 37 | 15 | 0.5 | 0.6 | -13 | 54*
COc1ccc(N2CC(C(=O)Nc3ncccc3C)CC2=O)cc1 (centres undefined) | 22 | 0 | 1 | 0.8 | 2 | -2
CCn1c2ccccc2c2cc(C3N=C(N)Nc4nc5ccccc5n43)ccc21 (centres undefined) | -7 | -5 | 0.9 | 1.1 | 6 | 7
O=S(=O)(Nc1cccc(CCc2ccccn2)c1)c1ccc2ccccc2c1 | 27 | -8 | 0 | 0.7 | 8 | 99*
c1ccc(Nc2cc(Nc3ccccc3)[nH]n2)cc1 | 45 | . | 0.3 | 0.5 | . | 74*
COc1ccccc1NC(=O)c1sc2ncn(Cc3ccccc3C)c(=O)c2c1C | -50 | 1 | 0.7 | 1.5 | 1 | 34
CCC(C)NC(=O)c1cn(C)c(=O)c2cc(OC)c(OC)cc12 (centres undefined) | -5 | . | 0.6 | 1.1 | . | 41
Cc1ccc(CN(C)C(=O)C2CCCN2C(=O)c2cccs2)o1 (centres undefined) | 14 | -7 | 0.4 | 0.9 | 8 | 57*
COc1ccc(C(=O)N2CCCC(c3ccccc3)C2)cc1 (centres undefined) | -24 | -2 | 0 | 1.2 | 3 | 95*
CCOc1ccc(N(C)S(=O)(=O)c2ccc3[nH]cc(C(=O)NCC4CCCO4)c(=O)c3c2)cc1 (centres undefined) | 74* | 0 | 0.8 | 0.3 | 5 | 24
O=C(Nc1cccc(NS(=O)(=O)c2ccc(S(=O)(=O)NC3CC3)cc2)c1)c1ccccn1 | 97* | -13 | 0 | 0 | 10 | 99*
COc1ccc(-c2[nH]c(-c3cccc(OC)c3)nc2SCC(=O)NCc2ccco2)cc1 | 84* | 9 | 0.1 | 0.2 | -10 | 94*
C=CCn1c(SCC(=O)Nc2ccccc2CC)nnc1-c1ccncc1 | 48 | -15 | 0.1 | 0.5 | 17 | 91*
COc1ccccc1OC(=O)c1ccc(S(=O)(=O)N(C)C)cc1 | 52* | -6 | 0.6 | 0.5 | 5 | 36
CCOC(=O)N1CCN(CC(=O)Nc2ccc(Oc3ccccc3)cc2)CC1 | 21 | -46 | 0.8 | 0.8 | 48 | 17
CCN(CC)CCOC(=O)C12CC3CC(CC(C3)C1)C2 | -10 | 19 | 1 | 1.1 | -22 | 1
Cc1ccc(S(=O)(=O)NCC(=O)N(CC(=O)NCC2CCCO2)C2CCCC2)cc1 (centres undefined) | 22 | 2 | 0.9 | 0.8 | -2 | 14
O=C(NCCCn1ccnc1)c1cccnc1 | . | 10 | . | . | -8 | .
COc1ccc(S(=O)(=O)NCCSCc2ccco2)cc1OC | -124 | -3 | 0.4 | 2.2* | 6 | 60*
Cc1ccc(S(=O)(=O)N2CCCC2C(=O)O)s1 (centres undefined) | 3 | 1 | 1 | 1 | 0 | -2
CCC(C)(C)n1nnnc1C(c1cc2cc(OC)c(OC)cc2[nH]c1=O)N1CCc2ccccc21 (centres undefined) | 77* | 4 | 0.5 | 0.2 | -4 | 46
Cc1nc2ccccc2n1CC(=O)NCCN1CCOCC1 | . | -4 | . | . | 7 | .
SMILES | CYP2C9 inhib | sEH act | CYP2C19 act | CYP2C9 act | sEH inhibitor | CYP2C19 inh
COc1ccc(OC)c(NC(=S)N2CCN(c3ccccn3)CC2)c1 | -17 | -12 | 0.6 | 1.2 | 14 | 42
CCC1(CC)NC(=O)N(CC(=O)Nc2sc3c(c2C(N)=O)CCC3)C1=O | 74* | 2 | 0.6 | 0.3 | -5 | 39
CC(=O)Nc1n[nH]c(S(=O)(=O)Cc2ccc(Cl)cc2Cl)n1 | -22 | -2 | 1 | 1.2 | 2 | 4
CC(C)OC(=O)CSc1nnnn1-c1ccc2c(c1)OCCO2 | -22 | 3 | 0.3 | 1.2 | -6 | 75*
CCn1cc(C(=O)N2CCN(C(=O)c3ccco3)CC2)c2cc(OC)c(OC)cc2c1=O | 5 | -6 | 1 | 0.9 | 9 | 0
COc1cc(C)c(CNc2ccc(OC)c(OC)c2)cc1C | 48 | 10 | 0 | 0.5 | -8 | 97*
CN(C)C(=O)c1cc(F)ccc1Sc1cc(Cl)ccc1Cl | 50 | 17 | 0 | 0.5 | -14 | 98*
COc1ccc(S(=O)(=O)Nc2nc3ccccc3s2)cc1 | 50* | 16 | 0.9 | 0.5 | -15 | 8
CCC(C)Nc1nc(SC(C(C)=O)C(C)=O)nc(N(C)C)n1 (centres undefined) | 62* | -4 | 0.5 | 0.4 | 5 | 52*
COc1ccc(OC)c(NC(=O)C2CC(=O)n3ncnc3N2)c1 (centres undefined) | 2 | 4 | 0.8 | 1 | 1 | 19
O=C(O)Cn1ccnc1 | 9 | 7 | 0.8 | 0.9 | -7 | 17
O=C(CCCN1C(=O)CCC1=O)Nc1ccc2c(c1)OCCO2 | 16 | -9 | 0.9 | 0.8 | 11 | 15
CCCOC(=O)C1C2C=C[C@]3(CN(CCc4ccccc4)C(=O)[C@H]13)O2 (some centres undefined) | -9 | 7 | 0.9 | 1.1 | -7 | 9
O=C(Cc1ccccc1)CC1(O)C(=O)Nc2ccccc21 (centres undefined) | -30 | 6 | 0.9 | 1.3 | -1 | 12
CCC(C)NC(=O)c1ccc(CS(=O)(=O)Cc2ccc(Cl)cc2)o1 (centres undefined) | 63* | 9 | 0.3 | 0.4 | -8 | 67*
CCc1nnc(NC(=O)CSc2ncnc3c2oc2ccccc23)s1 | 77* | -6 | 0.7 | 0.2 | 5 | 25
O=C(Nc1ccccc1Cl)N1CCn2c(nc3ccccc32)C1 | 22 | -17 | 0.5 | 0.8 | 18 | 52*
CCCCOc1ccc(CNC(=S)N/N=C/c2ccc(OC)c(OC)c2)cc1 | 60* | -6 | 0.9 | 0.4 | 8 | 8
CCOC(=O)C1=C(C)C(c2ccccc2OC)NC(=O)N1 (centres undefined) | -3 | 1 | 1 | 1 | 1 | 4
COc1ccc(CCNC(=O)c2nnn(-c3ccc4c(c3)OCCO4)c2N)cc1OC | 49 | -7 | 0.6 | 0.5 | 5 | 38
CCOC(=O)c1sc2nc(CC(=O)OC)nc(NCCN3CCOCC3)c2c1C | 51* | -5 | 0.5 | 0.5 | 4 | 54*
Brc1ccc(-c2nn3c(-c4ccccn4)nnc3s2)o1 | 12 | -3 | 0.6 | 0.9 | 3 | 43
O=c1[nH]c2c(c3c1CCCC3)CCCC2 | -5 | -16 | 1 | 1.1 | 15 | 4
CCN(C#N)c1nc(NC(C)C)nc(NC(C)C)n1 | 73* | 1 | 0.7 | 0.3 | -3 | 33
O=C(CSc1nnc(Cn2nnc3ccccc32)o1)Nc1ccc(Cl)cc1 | . | -4 | . | . | 5 | .
CCOC(=O)CC(=O)CSc1nc2ccccc2c(=O)n1-c1ccc(C(=O)NCCOC)cc1 | 78* | 4 | 0.3 | 0.2 | -2 | 74*
